Bioassay records from PubChem.
NadD block: inhibitors of Staphylococcus aureus NadD. hit rate 0.78% among 360,000. inhibition, % at 20 µM. AID 602399. purified NadD enzyme, colorimetric absorbance read-out; in the data active means inhibition above about 26%
Granule exo inh: blocks lytic granule exocytosis; TALL-104 LAMP-1 surface exposure, flow cytometry; cells stimulated with thapsigargin and PMA; inhibition, % at 10 µM; hit rate 0.66% among 360,000;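 active means inhibition above about 55%, limit read from the data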
B2AR ag: human beta-2 adrenergic receptor agonism by FAP. P07550. Am2.2-beta2AR cells, FAP receptor internalization, flow cytometry. response, % (concentration not given with the values). hit rate 0.43% among 340,000;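 active means response above a set limit, near 3 SD of response in nonfluorescent compounds, cut at about 42% in these data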
PP1 inh: PP1-alpha (human) inhibition in PP5 counter-screen | purified PP1alpha, OMFP fluorescence | inhibition, % at 6.7 µM | hit rate 0.9% among 320,000;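 active means inhibition above the mean inhibition of all tested compounds plus 3 SD, computed separately for each screening campaign, cut at about 15% in these data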
GRK2 inh: inhibitors of human GRK2 displacing RNA aptamer. bead flow cytometry, FAM-aptamer displacement from GRK2. inhibition of aptamer binding, % at 10 µM. hit rate 0.59% among 330,000. AID 488847;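 active means inhibition of aptamer binding above 40%, roughly 3 SD of noise, on plates passing a quality check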;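 further: median bead fluorescence of bound FAM aptamer so fluorescent compounds give negative values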
Target sequence (P25098 whole entry, looked up): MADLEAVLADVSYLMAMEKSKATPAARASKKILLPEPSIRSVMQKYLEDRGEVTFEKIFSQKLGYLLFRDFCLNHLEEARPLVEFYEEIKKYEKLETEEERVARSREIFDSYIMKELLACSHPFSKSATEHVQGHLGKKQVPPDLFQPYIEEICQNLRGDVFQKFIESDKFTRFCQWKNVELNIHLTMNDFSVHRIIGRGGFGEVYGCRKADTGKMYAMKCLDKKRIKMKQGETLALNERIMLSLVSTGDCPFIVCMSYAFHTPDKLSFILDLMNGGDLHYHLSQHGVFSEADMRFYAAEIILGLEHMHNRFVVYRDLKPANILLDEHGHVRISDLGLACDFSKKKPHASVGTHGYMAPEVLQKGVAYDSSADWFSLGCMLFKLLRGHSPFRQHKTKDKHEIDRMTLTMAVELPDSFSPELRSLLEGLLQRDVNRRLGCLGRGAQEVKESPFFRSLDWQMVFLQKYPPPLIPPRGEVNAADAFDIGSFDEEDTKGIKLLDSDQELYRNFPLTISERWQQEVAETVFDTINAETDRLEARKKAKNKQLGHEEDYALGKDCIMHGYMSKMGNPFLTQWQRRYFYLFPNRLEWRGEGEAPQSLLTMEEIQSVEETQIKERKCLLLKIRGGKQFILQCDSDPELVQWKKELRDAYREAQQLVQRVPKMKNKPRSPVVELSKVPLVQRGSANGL
A number is an active result; . = inactive; / = no result given; ! = not active in a repeat. Rows were chosen to be rich in hits. Some 2.9% of all compounds tested hit in one or more screens of this group.

SMILES	NadD block	Granule exo inh	B2AR ag	PP1 inh	GRK2 inh
COc1ccc2c(c1)CC/C(=C\Nc1ccc3c(c1)OCO3)C2=O	.	101	.	.	.
COc1ccc(Cl)cc1C(=O)NC(=S)Nc1cc(-c2nc3ccccc3[nH]2)ccc1C	34	.	.	.	.
O=C(Cc1ccccc1)NS(=O)(=O)c1ccccc1	.	.	/	/	/
Cc1ccc(/C=C/C(=O)NCCc2cccc(Cl)c2)o1	.	64.0	.	.	.
Cc1oc2c(c1C(=O)c1ccc(Cl)cc1)C(=O)C(=O)c1ccccc1-2	.	104	63	/	/
CC(C)CC(=O)Nc1ccc(C(=O)COC(=O)C2CCC2)cc1	.	.	.	.	.
Cc1ccc(/C(=N/Nc2nc3ccccc3s2)C2=C(O)c3ccccc3C2=O)cc1	34	.	.	.	.
COc1ccc2c(c1)C(=NNc1ccc(C(=O)O)cc1)c1cc(OC)ccc1-2	.	.	.	15.7	.
Cc1cc(C)c(/C=N/NC(=O)c2nnn(-c3nonc3N)c2CN2CCC(C)CC2)c(C)c1	.	82	.	.	.
O=S(=O)(Nc1nc(-c2sccc2Cl)cs1)c1cc(Cl)ccc1Cl	.	.	.	19.0	.
COc1ccc(C2CC(O)(C(C)(C)O)NO2)cc1 (configuration not stated)	.	.	.	.	.
Cc1ccc2oc(=O)n(Cc3ccc(OC(C)C)cc3)c2c1	.	.	.	.	.
Nc1[nH]n2c(=O)cc(-c3ccccc3)nc2c1N=Nc1ccccc1	31	.	.	.	.
COc1ccc(N2CCN(C(=O)c3ccc4c(c3)NC(=O)C(CSCc3ccccc3F)N4)CC2)cc1 (configuration not stated)	56	.	/	/	/
Clc1ccc2c(N/N=C/c3ccccc3Br)ccnc2c1	.	92	42	.	.
COc1ccc(C2NC(=S)NC(O)(C(F)(F)F)C2C(=O)c2cccs2)cc1 (configuration not stated)	.	.	.	.	.
CC(=O)O[C@]1(C(C)=O)CC[C@H]2[C@@H]3C=CC4=CC(=O)C=C[C@]4(C)[C@H]3CC[C@@]21C	.	.	.	.	.
Cc1nc2ccc(NC(=O)c3ccc(Cl)c([N+](=O)[O-])c3)cc2s1	.	.	.	.	.
C/C(=N/Nc1ccnc2cc(Cl)ccc12)c1ccc(N)cc1	.	.	.	17	.
COc1cccc(-c2nc(-c3ccc(NC(=O)c4cccs4)cc3)no2)c1	.	.	.	.	.
N#C/C(=C\c1ccc(C(=O)O)cc1)c1nc2sc3c(c2c(=O)[nH]1)CCCC3	.	.	.	/	/
CCOc1cccc(C(=O)Nc2ccc(N(CC)CC)cc2)c1	.	.	.	.	.
CC[C@@H](C(=O)[C@@H](C)[C@@H](O)[C@H](C)[C@@H]1O[C@@H]([C@@H](CC)C(=O)O)CC[C@@H]1C)[C@H]1O[C@]2(C=C[C@@H](O)[C@]3(CC[C@@](C)([C@H]4CC[C@](O)(CC)[C@H](C)O4)O3)O2)[C@H](C)C[C@@H]1C	.	.	.	/	/
CCOC(=O)Cn1cc(/C=C/[N+](=O)[O-])c2ccccc21	.	.	.	.	.
O=C(NN=Cc1c(O)ccc2ccccc12)c1ccc2c(c1)OCO2	.	.	.	/	.
SMILES	NadD block	Granule exo inh	B2AR ag	PP1 inh	GRK2 inh
Cc1nnc(SCC(=O)N/N=C/c2cn(-c3ccccc3)nc2-c2ccccc2)n1-c1ccccc1	.	.	64	.	.
COCCN(Cc1nnc(-c2cccs2)o1)C(=O)CN1C(=O)NC2(CCCCC2)C1=O	.	.	.	/	.
CC(C)(C)c1ccc(/C=C(\C#N)C(=O)NC2CC2)cc1	.	.	.	.	.
O=C(Nc1ccccc1N1CCCCC1)c1ccc(-c2cccc(Cl)c2)o1	.	.	.	.	.
CN1/C(=C/C(=O)c2nc(S(C)(=O)=O)ncc2Cl)C(C)(C)c2ccccc21	.	58	48	.	.
O=C(Nc1ccnn1C1CCN(Cc2cccc(OCCO)c2)CC1)C1CC1	.	.	.	.	.
O=c1[nH]c(CSc2nc3ccccc3o2)nc2c1cnn2-c1ccccc1	.	.	.	16	.
COc1ccc(NC(=O)CN(C)C(=O)c2cc3c(s2)CCC3)cc1	.	.	.	.	63
O=c1c2ccccc2sn1-c1cc(S(=O)(=O)N2CCOCC2)ccc1N1CCOCC1	.	59	.	.	.
COc1cc(CNC(=O)c2cc(-c3cc(Cl)ccc3C)n[nH]2)cc(OC)c1	.	.	/	/	/
NS(=O)(=O)c1ccc2c(c1)C1C=CCC1C(C1CC=CCC1)N2 (configuration not stated)	39	.	.	.	.
CC[n+]1c(/C=C(\C)SC)sc2ccccc21	.	.	.	.	.
CCOC(=O)c1c(-c2ccc(C)o2)csc1NC(=O)CSc1nnc(C)s1	.	96	.	.	.
CCOC(=O)N1CCN(C(=O)C[C@@H]2C[C@@]3(C(=O)OCC)CCCC=C3N(Cc3ccccc3)C2=O)CC1	/	.	/	/	/
C=C(C)COc1ccc(-c2n[nH]c(C)c2Oc2ccccc2OC)c(O)c1	.	74	.	.	.
CCCCn1nc(C(=O)NCC(c2cccs2)N2CCOCC2)c2ccccc2c1=O (configuration not stated)	.	.	.	.	.
COc1cccc(NC(=O)CCC2CCN(C(=O)c3scnc3C)CC2)c1	.	.	.	.	.
CS/C(=N\S(=O)(=O)c1cccs1)Nc1ccc(Br)cc1F	.	.	59!	.	.
O=C(O)c1ccccc1-c1ccccc1C(=O)Nc1ccc2oc(=O)c3ccccc3c2c1	.	.	/	/	/
C=CCOc1cccc(C(=O)/C=C2/C(=O)Nc3ccccc32)c1	.	.	78	.	.
COc1ccccc1/C=C/C=N/n1c(-c2ccc(F)cc2)n[nH]c1=S	.	.	.	.	/
CCOC(=O)c1c(NC(=O)C(=O)N/N=C/c2ccc(O)c(OC)c2)sc2c1CCCCC2	31.9	.	.	.	.
Cc1ccc(NC(=S)Nc2cccc3cnccc23)cc1C	.	56	.	.	.
O=[N+]([O-])c1ccc(N/N=C/c2ccccc2O)cc1	.	65	.	.	.
